# Results reported in PubChem BioAssay (EPA / NIEHS).
# Records with an inconclusive call do not appear. Calls of active or inactive are those of the source. Rule for the calls, unless noted: active = hit-call score of the fitted dose curve at least 0.9, where 1 is the maximum; inactive = score below 0.9.
# Experiments:
# [1] = APR_HepG2_CellCycleArrest_1hr: Apredica 1-hour HepG2 Assay for Cell Cycle Arrest (AID 2282666); conditions: high-content imaging, actives raise or lower the signal
# Summary of the method: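 HepG2 cells exposed for 1 h to 0.39–200 uM compound (0.5% DMSO). Fixed, Hoechst-stained nuclei imaged by ArrayScan; DNA content quantified by Cell Cycle analysis; bidirectional fit against DMSO.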
# [2] = ACEA_ER_80hr: ACEA Biosciences xCELLigence Real-Time Cell Analysis on Estrogen Receptor Agonism for Proliferation (AID 2282667; active = hit-call score of the fitted dose curve at least 0.9, where 1 is the maximum); conditions: T47D proliferation, impedance (xCELLigence), 80 h
# Summary of the method: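 Estrogen-driven proliferation is captured as electrode impedance in T47D cells 80 h after compound addition. Test articles ran at 8 concentrations, 1:4 dilutions from 100 uM final, in two replicate plates.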
# [3] = APR_HepG2_NuclearSize_1hr: Apredica 1-hour HepG2 Assay for Nuclear Size (AID 2282670); conditions: high-content imaging, actives raise or lower the signal
# Summary of the method: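 HepG2 cells dosed 1 hr with 0.39–200 uM compound (0.5% DMSO), formaldehyde-fixed, Hoechst 33342-stained and imaged at 20x; nuclear diameter from nuclear stain, fitted bidirectionally against DMSO.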
# [4] = APR_HepG2_p53Act_1hr: Apredica 1-hour HepG2 Assay for p53 Activation (AID 2282671); conditions: high-content imaging, actives raise or lower the signal
# Summary of the method: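 HepG2 cells treated 1 h with compound at 0.39–200 uM (10 concentrations, duplicate) in 0.5% DMSO. Formaldehyde-fixed, permeabilised cells immunostained for p53 with Hoechst 33342; high-content imaging, bidirectional fit versus DMSO.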
# [5] = APR_HepG2_MitoMembPot_1hr: Apredica 1-hour HepG2 Assay for Mitochondrial Membrane Potential (AID 2282675); conditions: imaging, actives raise or lower the signal
# Summary of the method: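 HepG2 cells dosed 1 hour with 0.39–200 uM compound in duplicate, 0.5% DMSO final. MitoTracker Red CMXRos (250 nM, 30 min) loaded before formaldehyde fixation; fluorescence quantified by high-content imaging, bidirectional fitting versus DMSO.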
# [6] = APR_HepG2_CellCycleArrest_24hr: Apredica 24-hour HepG2 Assay for Cell Cycle Arrest (AID 2282905); conditions: imaging, actives raise or lower the signal;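 note: cell cycle arrest scored as ratio of 2N to 4N nuclear DNA content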
# Summary of the method: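 Compounds at 0.39–200 uM (0.5% DMSO) for 24 h, then fixed and Hoechst 33342 stained. Cell-cycle analysis of nuclear DNA content by high-content imaging, fitted bidirectionally versus DMSO.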
# [7] = APR_HepG2_StressKinase_1hr: Apredica 1-hour HepG2 Assay for Stress Kinase (AID 2282906); conditions: HepG2 stress kinase (phospho-c-Jun) imaging, actives raise or lower the signal
# Summary of the method: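 HepG2 cells dosed 0.39-200 uM (0.5% DMSO) for 1 h, then formaldehyde-fixed. Stress kinase read by phospho-c-Jun immunofluorescence using high-content imaging; bidirectional fit vs DMSO.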
# [8] = APR_HepG2_NuclearSize_24hr: Apredica 24-hour HepG2 Assay for Nuclear Size (AID 2282907); conditions: high-content imaging, actives raise or lower the signal
# Summary of the method: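 HepG2 cells exposed 24 h to compounds at 0.39–200 uM (0.5% DMSO), fixed, Hoechst 33342 stained and imaged at 20x; nuclear diameter measured by automated image analysis, fitted bidirectionally against DMSO controls.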
# [9] = APR_HepG2_CellLoss_24hr: Apredica 24-hour HepG2 Assay for Cell Loss (AID 2282908); conditions: high-content imaging;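 for AC50: fit in both directions so a hit may be cell loss or gain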
# Summary of the method: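 HepG2 cells exposed 24 hr to 0.39–200 uM compound in duplicate at 0.5% v/v final DMSO. Cells fixed in 3.7% formaldehyde and Hoechst 33342-stained. Cell number came from nuclear imaging at 20x. Bidirectional fit versus DMSO.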
# [10] = APR_HepG2_MicrotubuleCSK_24hr: Apredica 24-hour HepG2 Assay for Microtubule CSK Stabilty (AID 2282909); conditions: HepG2 microtubule cytoskeleton imaging, actives raise or lower the signal
# Summary of the method: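 HepG2 cells were treated 24 hr with compound at 0.39–200 uM in duplicate (0.5% DMSO final), then fixed and permeabilized. Alpha-tubulin immunofluorescence was imaged by high-content microscopy, with bidirectional fitting against DMSO and taxol as positive control.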
# [11] = APR_HepG2_MitoticArrest_24hr: Apredica 24-hour HepG2 Assay for Mitotic Arrest (AID 2282910); conditions: high-content imaging, actives raise or lower the signal
# Summary of the method: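 Compounds are dosed onto HepG2 cells across ten concentrations up to 200 uM for 24 hr. Cells are then fixed in 3.7% formaldehyde, permeabilised, and labelled for phospho-histone H3 and nuclei; images are scored by cell cycle analysis and fitted bidirectionally relative to DMSO.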
# [12] = APR_HepG2_MitoMass_24hr: Apredica 24-hour HepG2 Assay for Mitochondrial Mass (AID 2282912); conditions: high-content imaging, actives raise or lower the signal
# Summary of the method: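 HepG2 cells exposed 24 hr to 0.39–200 uM compound, 0.5% v/v DMSO, in duplicate. Stained before fixation with 250 nM MitoTracker Red CMXRos for 30 min, then imaged at 20x with Hoechst nuclei. Fitted in both directions against DMSO.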
# [13] = APR_HepG2_p53Act_24hr: Apredica 24-hour HepG2 Assay for p53 Activation (AID 2282913); conditions: high-content imaging, actives raise or lower the signal;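 note: p53 protein immunofluorescence averaged per cell in HepG2 with Hoechst nuclei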
# Summary of the method: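 Following 24 hr dosing of HepG2 at 0.39–200 uM, the cells undergo formaldehyde fixation, Triton permeabilization and multiplexed antibody labeling that includes p53 (Cy5). Signal from the imaging is referenced to DMSO solvent controls.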
# [14] = APR_HepG2_CellCycleArrest_72hr: Apredica 72-hour HepG2 Assay for Cell Cycle Arrest (AID 2282914); conditions: high-content imaging, actives raise or lower the signal
# Summary of the method: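 Using multiplexed high-content imaging, HepG2 nuclei stained with Hoechst 33342 (2 ug/mL) were analysed for DNA content after fixation and permeabilization. Treatment lasted 72 hr across 0.39–200 uM in duplicate with final DMSO 0.5% v/v; DMSO served as negative control.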
# [15] = APR_HepG2_MitoMembPot_24hr: Apredica 24-hour HepG2 Assay for Mitochondrial Membrane Potential (AID 2282911); conditions: imaging, actives raise or lower the signal
# Summary of the method: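 Mitochondrial dye uptake (MitoTracker Red CMXRos, 250 nM, 30 min pre-fixation) in HepG2 after 24 hr compound exposure, 0.39–200 uM; ArrayScan images at 20x, activity fitted in both directions relative to DMSO.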
# [16] = APR_HepG2_P-H2AX_1hr: Apredica 1-hour HepG2 Assay for H2AX Phosphorylation (AID 2282673); conditions: high-content imaging, actives raise or lower the signal
# Summary of the method: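 HepG2 dosed 1 hr at 0.39-200 uM (0.5% DMSO final), duplicate. Fixed in 3.7% formaldehyde, Triton permeabilized, immunostained for phospho-histone H2A.x (1:200) with Hoechst 33342; ArrayScan 20x imaging, bidirectional fit vs DMSO.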
# [17] = APR_HepG2_MitoMass_1hr: Apredica 1-hour HepG2 Assay for Mitochondrial Mass (AID 2282674); conditions: high-content imaging, actives raise or lower the signal
# Summary of the method: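 HepG2 cells dosed 1 hr with 0.39-200 uM compound (0.5% DMSO), duplicate wells. Mitochondria stained with 250 nM MitoTracker Red CMXRos for 30 min before formaldehyde fixation, imaged at 20x by ArrayScan; bidirectional fit versus DMSO.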
# [18] = APR_HepG2_MitoticArrest_1hr: Apredica 1-hour HepG2 Assay for Mitotic Arrest (AID 2282672); conditions: high-content imaging, actives raise or lower the signal
# Summary of the method: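 HepG2 cells exposed 1 hr to compounds at 0.39–200 uM (0.5% v/v DMSO final), then fixed in 3.7% formaldehyde and immunostained for phospho-histone H3 with Hoechst 33342. Mitotic arrest scored by automated fluorescence imaging, fitted bidirectionally versus DMSO.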
structure (smiles),measurement,setting,value
CCNc1nc(Cl)nc(NC(C)C)n1,outcome,[1],inactive
same,outcome,[2],inactive
same,outcome,[3],inactive
same,outcome,[4],inactive
same,outcome,[5],inactive
same,outcome,[6],inactive
same,outcome,[7],inactive
same,outcome,[8],inactive
same,outcome,[9],inactive
same,outcome,[10],inactive
same,outcome,[11],inactive
same,outcome,[12],inactive
same,outcome,[13],inactive
same,outcome,[14],inactive
Cc1cc(Cl)ccc1OCC(=O)O,outcome,[1],inactive
same,outcome,[2],inactive
same,outcome,[3],inactive
same,outcome,[4],inactive
same,outcome,[5],inactive
same,outcome,[6],inactive
same,outcome,[7],inactive
same,outcome,[8],inactive
same,outcome,[9],inactive
same,outcome,[10],inactive
same,outcome,[11],inactive
same,outcome,[15],inactive
same,outcome,[12],inactive
same,outcome,[13],inactive
same,outcome,[14],inactive
CCCC1COC(Cn2cncn2)(c2ccc(Cl)cc2Cl)O1 (centres undefined),outcome,[1],inactive
same,outcome,[2],inactive
same,outcome,[3],inactive
same,outcome,[4],inactive
same,outcome,[16],inactive
same,outcome,[5],inactive
same,outcome,[6],inactive
same,outcome,[7],inactive
same,outcome,[8],inactive
same,outcome,[9],inactive
same,outcome,[10],inactive
same,outcome,[11],inactive
same,outcome,[12],inactive
same,outcome,[13],inactive
same,AC50,[14],100 µM (active)
OC(c1ccc(Cl)cc1)(c1cncnc1)c1ccccc1Cl (centres undefined),outcome,[1],inactive
same,outcome,[2],inactive
same,outcome,[3],inactive
same,outcome,[4],inactive
same,outcome,[5],inactive
same,outcome,[6],inactive
same,outcome,[7],inactive
same,outcome,[8],inactive
same,AC50,[9],108 µM (active)
same,AC50,[10],84.9 µM (active)
same,AC50,[11],91.1 µM (active)
same,outcome,[12],inactive
same,outcome,[13],inactive
same,outcome,[14],inactive
CCCCC(CC)COC(=O)c1ccccc1C(=O)OCC(CC)CCCC (centres undefined),outcome,[1],inactive
same,outcome,[2],inactive
same,outcome,[3],inactive
same,outcome,[4],inactive
same,outcome,[5],inactive
same,outcome,[6],inactive
same,outcome,[7],inactive
same,outcome,[8],inactive
same,outcome,[9],inactive
same,outcome,[10],inactive
same,outcome,[11],inactive
same,outcome,[12],inactive
same,outcome,[13],inactive
same,outcome,[14],inactive
COc1nc(C)nc(NC(=O)NS(=O)(=O)c2ccccc2CCC(F)(F)F)n1,outcome,[1],inactive
same,outcome,[3],inactive
same,outcome,[4],inactive
same,outcome,[5],inactive
same,outcome,[6],inactive
same,outcome,[7],inactive
same,outcome,[8],inactive
same,outcome,[9],inactive
same,outcome,[10],inactive
same,outcome,[11],inactive
same,outcome,[15],inactive
same,outcome,[12],inactive
same,outcome,[13],inactive
same,outcome,[14],inactive
COC(=O)N(OC)c1ccccc1COc1ccn(-c2ccc(Cl)cc2)n1,outcome,[1],inactive
same,outcome,[2],inactive
same,outcome,[3],inactive
same,outcome,[4],inactive
same,outcome,[17],inactive
same,AC50,[5],0.0634 µM (active)
same,outcome,[6],inactive
same,outcome,[7],inactive
same,outcome,[8],inactive
same,AC50,[9],3.37 µM (active)
same,AC50,[10],6.07 µM (active)
same,outcome,[11],inactive
same,outcome,[12],inactive
same,outcome,[13],inactive
same,outcome,[14],inactive
COC(=O)C(C)Oc1ccc(Oc2ccc(Cl)cc2Cl)cc1 (centres undefined),outcome,[1],inactive
same,outcome,[3],inactive
same,outcome,[4],inactive
same,outcome,[16],inactive
same,outcome,[5],inactive
same,outcome,[6],inactive
same,outcome,[7],inactive
same,outcome,[8],inactive
same,outcome,[9],inactive
same,outcome,[10],inactive
same,outcome,[11],inactive
same,outcome,[12],inactive
same,outcome,[13],inactive
same,outcome,[14],inactive
CC(Oc1ccc(Cl)cc1Cl)C(=O)O (centres undefined),outcome,[1],inactive
same,outcome,[2],inactive
same,outcome,[3],inactive
same,outcome,[4],inactive
same,outcome,[5],inactive
same,outcome,[6],inactive
same,outcome,[7],inactive
same,outcome,[8],inactive
same,outcome,[9],inactive
same,outcome,[10],inactive
same,outcome,[11],inactive
same,outcome,[12],inactive
same,outcome,[13],inactive
same,outcome,[14],inactive
CNC(=O)ON=CC(C)(C)SC,outcome,[1],inactive
same,outcome,[2],inactive
same,outcome,[3],inactive
same,outcome,[4],inactive
same,outcome,[5],inactive
same,outcome,[6],inactive
same,outcome,[7],inactive
same,outcome,[8],inactive
same,outcome,[9],inactive
same,outcome,[10],inactive
same,outcome,[11],inactive
same,outcome,[12],inactive
same,outcome,[13],inactive
same,outcome,[14],inactive
CC1=C(C(=O)Nc2ccccc2)SCCO1,outcome,[1],inactive
same,outcome,[2],inactive
same,outcome,[3],inactive
same,outcome,[4],inactive
same,outcome,[5],inactive
same,outcome,[6],inactive
same,outcome,[7],inactive
same,outcome,[8],inactive
same,outcome,[9],inactive
same,outcome,[10],inactive
same,outcome,[11],inactive
same,outcome,[15],inactive
same,outcome,[12],inactive
same,outcome,[13],inactive
same,outcome,[14],inactive
COc1nc(NC(C)C)nc(NC(C)C)n1,outcome,[1],inactive
same,outcome,[2],inactive
same,outcome,[3],inactive
same,outcome,[4],inactive
same,outcome,[5],inactive
same,outcome,[6],inactive
same,outcome,[7],inactive
same,outcome,[8],inactive
same,outcome,[9],inactive
same,outcome,[10],inactive
same,outcome,[11],inactive
same,outcome,[15],inactive
same,outcome,[12],inactive
same,outcome,[13],inactive
same,outcome,[14],inactive
N#Cc1cc(Br)c(O)c(Br)c1,outcome,[1],inactive
same,outcome,[2],inactive
same,outcome,[3],inactive
same,outcome,[4],inactive
same,outcome,[17],inactive
same,outcome,[5],inactive
same,outcome,[6],inactive
same,outcome,[7],inactive
same,outcome,[8],inactive
same,outcome,[9],inactive
same,outcome,[10],inactive
same,outcome,[11],inactive
same,outcome,[12],inactive
same,outcome,[13],inactive
same,AC50,[14],100 µM (active)
CC(C)C1(C)N=C(c2nc3ccccc3cc2C(=O)O)NC1=O (centres undefined),outcome,[1],inactive
same,outcome,[2],inactive
same,outcome,[3],inactive
same,outcome,[4],inactive
same,outcome,[18],inactive
same,outcome,[5],inactive
same,outcome,[6],inactive
same,outcome,[7],inactive
same,outcome,[8],inactive
same,outcome,[9],inactive
same,outcome,[10],inactive
same,outcome,[11],inactive
same,outcome,[15],inactive
same,outcome,[12],inactive
same,outcome,[13],inactive
same,outcome,[14],inactive
